{"source": "PubChem BioAssay (NCATS)", "note": "Inconclusive results are not listed. A call without a number means that no potency is given here. Values without a mark were called inactive. Active and inactive are the calls of the source. The call rests on the fitted dose curve; in most records, active means well fitted inhibition curve with a large enough effect; inconclusive means small, poorly fitted or top-dose-only effect; inactive means no such curve, though single readings can be large or run the other way. Potency means the concentration at half of the fitted maximal effect.", "data": [{"assay": "Counterscreen qHTS for small molecule stabilizers of the endoplasmic reticulum resident proteome: GLuc-NoTag assay (AID 1508627)", "details": "Gaussia luciferase NoTag secretion counterscreen, luminescence, thapsigargin 100 nM for final 4 h; series mostly up to 76.4 µM", "text": "Assay Provider: Brandon K. Harvey Ph.D.\nNational Institute on Drug Abuse, National Institutes of Health, Baltimore, MD\nEndoplasmic reticulum (ER) dysregulation is associated with human pathologies including neurodegenerative, cardiovascular, muscular, and diabetic conditions. Maintenance of ER calcium is critical for functions of the ER and its depletion can lead to loss of ER resident proteins, in a process termed exodosis. Therapeutic compounds capable of attenuating the redistribution of ER proteins under pathological conditions may slow or stop disease progression. To identify such compounds, we performed a quantitative high-throughput screen (qHTS) using the SERCaMP assay, which monitors secretion of ER resident proteins triggered by calcium depletion.\nSERCaMP was initially developed as a reporter of ER calcium homeostasis using a Gaussia luciferase with a modified signal peptide and carboxy-terminus (GLuc-SERCaMP), modifications that confer secretion of the reporter in response to ER calcium depletion (Henderson et al., 2014). The assay was used to screen 9,501 compounds, including a collection of drugs approved by the FDA (US), EMA (EU), NHI (Japan), and HC (Canada) regulatory agencies (Huang et al., 2011). Since the SERCaMP reporter reflects the exodosis phenomenon (Trychta et al., 2018a), compounds identified in the screen have the potential to prevent exodosis by different mechanisms such as stabilizing ER calcium or augmenting ERS retrieval.\n1. Henderson, M.J., Wires, E.S., Trychta, K.A., Richie, C.T., and Harvey, B.K. (2014). SERCaMP: a carboxy-terminal protein modification that enables monitoring of ER calcium homeostasis. Mol Biol Cell 25, 2828-2839.\n2. Huang, R., Southall, N., Wang, Y., Yasgar, A., Shinn, P., Jadhav, A., Nguyen, D.T., and Austin, C.P. (2011). The NCGC pharmaceutical collection: a comprehensive resource of clinically approved drugs enabling repurposing and chemical genomics. Sci Transl Med 3, 80ps16.\n3. Trychta, K.A., Back, S., Henderson, M.J., and Harvey, B.K. (2018a). KDEL Receptors Are Differentially Regulated to Maintain the ER Proteome under Calcium Deficiency. Cell Rep 25, 1829-1840 e1826.\nSEQUENCE No. (1, 2, 3, etc.); […] (e.g., Cells, Incubation, Reagent, etc.); VALUE and DESCRIPTION.\n1; Reagent; 5 uL; 1000 SH-SY5Y cells per wells\n3; Compound; 23 nL; Control inhibitor / compound library\n5; Reagent; 100 nM; Thapsigargin\n7; Reagent; 1 uL; 0.5x coelenterazine\n8; Detection; Luminescence; ViewLux imaging system\nNOTES (numbers refer to sequence above)\n1; SH-SY5Y human neuroblastoma cells stably expressing the constitutively secreted GLuc (SH-SY5Y-GLuc-NoTag) cells were seeded in 1,536 well white tissue culture treated plates (Corning, Cat# 7464) in DMEM-high glucose-sodium pyruvate (ThermoFisher Scientific, Cat #10569) supplemented with 10% bovine growth serum (Hyclone), 10 U/ml penicillin (Gibco), 10 ug/ml streptomycin (Gibco), and 20 mM HEPES.\n2; Assay plates were incubated for 5 hour at 37C in a humidified incubator containing 5% CO2.\n4; Cells were then incubated for 19 hours at 37C, 5% CO2.\n5; Thapsigargin was added at 100 nM to deplete ER calcium stores.\n6; Cells were incubated for 4 hour (37 °C, 5% CO2)\n7; Gaussia luciferase in the medium was measured by adding 1 ul of 0.5x coelenterazine (final concentration 0.07x) prepared in Gaussia Luciferase Glow Assay Buffer (Pierce), without addition of the Cell Lysis Buffer Reagent.\n8; Luminescence was measured using a ViewLux CCD imaging system (Perkin Elmer) equipped with clear filters. […] The same controls were also used for the calculation of the Z' factor, a measure of assay quality control, as previously described (Zhang et al., 1999). For the initial validation of activity in the SERCaMP assays, hits from the primary screen were assayed again at 11-concentrations (1.3 nM - 76.6 uM). SH-SY5Y-GLuc-SERCaMP cells were assayed for ER Ca2+ depletion as outlined above.\n1. Zhang, J.H., Chung, T.D., and Oldenburg, K.R. (1999). […]", "values": [{"smiles": "CN1CC[C@@]23CCCCC2C1Cc1ccc(O)cc13", "note": "(stereo not given in full)", "Potency": "inactive"}, {"smiles": "CCCOc1ccc2[nH]cc(C3=CCNCC3)c2n1", "Potency": "inactive"}, {"smiles": "Fc1ccc(C(OCCN2CCN(C/C=C/c3ccccc3)CC2)c2ccc(F)cc2)cc1", "Potency": "44.7 µM (active)"}, {"smiles": "C[C@H](N)Cc1c[nH]c2ccc(OCc3cccs3)cc12", "Potency": "inactive"}, {"smiles": "CC(C)C[C@H](NC(=O)[C@H](Cc1ccccc1)NC(=O)CNC(=O)[C@H](C)NC(=O)[C@@H](N)Cc1ccc(O)cc1)C(=O)O", "activity change, negative = inhibition": "12% [at 9.46 µM]"}, {"smiles": "C[C@H]1CCC/C=C/C2C[C@H](O)C[C@H]2[C@H](O)/C=C/C(=O)O1", "note": "(stereo not given in full)", "Potency": "inactive"}, {"smiles": "C[C@H]1C[C@H](C)C(=O)[C@@H]([C@H](O)CC2CC(=O)NC(=O)C2)C1", "Potency": "1.58 µM (active)"}, {"smiles": "CCC(Sc1ccccc1)C(=O)OC1CC2CCC(C1)N2C", "note": "(stereo not given)", "Potency": "inactive"}, {"smiles": "OC[C@@H]1[C@@H](O)[C@H](O)[C@H]2[C@@H](O)CCN21", "Potency": "inactive"}, {"smiles": "C[C@@H](C(=O)OC1C[C@H]2CC[C@@H](C1)N2C)c1ccc(Br)cc1", "note": "(stereo not given in full)", "Potency": "inactive"}, {"smiles": "CN1C(=O)COc2c(C(=O)N[C@@H]3CN4CCC3CC4)cc(Cl)cc21", "Potency": "inactive"}, {"smiles": "O[C@@H]1[C@H](O)[C@H]2[C@@H](O)CCN2C[C@@H]1O", "Potency": "inactive"}, {"smiles": "CC(=O)C1=C(O)[C@@H]2[C@@H]3c4c[nH]c5cccc(c45)C[C@@H]3C(C)(C)N2C1=O", "Potency": "inactive"}, {"smiles": "CC[C@H](Oc1ccc(Cl)cc1)C(=O)OC1C[C@H]2CC[C@@H](C1)N2C", "note": "(stereo not given in full)", "Potency": "inactive"}, {"smiles": "Fc1ccc(C(OCCN2CCN(C/C=C\\c3ccccc3)CC2)c2ccc(F)cc2)cc1", "Potency": "39.8 µM (active)"}, {"smiles": "Oc1ccc2c3c1O[C@H]1c4[nH]c5ccccc5c4C[C@]4(O)[C@H](C2)N(CC2CC2)CC[C@@]314", "Potency": "inactive"}, {"smiles": "OC12C3C4CC5C6C4C1C6C(C53)N2CCc1cccc(F)c1", "note": "(stereo not given)", "Potency": "inactive"}, {"smiles": "CC(C)(O)C1OC2CCC3(C)C(O)(CCC4Cc5c([nH]c6ccccc56)C43C)C2=CC1=O", "note": "(stereo not given)", "Potency": "inactive"}, {"smiles": "CC(C)[C@@]1(NC(=O)[C@@H]2C[C@H]3c4cccc5[nH]cc(c45)C[C@@H]3N(C)C2)O[C@@]2(O)[C@H]3CCCN3C(=O)[C@H](Cc3ccccc3)N2C1=O", "Potency": "inactive"}, {"smiles": "CN1CC[C@@H]2CN3CCc4cccc(c43)[C@H]2C1", "Potency": "inactive"}, {"smiles": "CN1C2CCC1CC(OC(=O)C1CCC(C(=O)OC3CC4CCC(C3)N4C)(c3ccccc3)c3ccccc31)C2", "note": "(stereo not given)", "Potency": "inactive"}, {"smiles": "CC(C)[C@]1(O)[C@@H](OC(=O)c2ccc[nH]2)[C@@]2(O)[C@@]3(C)C[C@]4(O)O[C@@]5([C@H](O)[C@@H](C)CC[C@]35O)[C@@]2(O)C41C", "Potency": "inactive"}, {"smiles": "CC(C)(O)C1O[C@H]2CC[C@@]3(C)[C@@](O)(CC[C@H]4Cc5c([nH]c6ccccc56)[C@@]43C)C2=CC1=O", "note": "(stereo not given in full)", "Potency": "inactive"}, {"smiles": "c1ccc2sc(C3(N4CCCC4)CCCCC3)cc2c1", "Potency": "inactive"}, {"smiles": "CCCCCCC[n+]1ccc(-c2cc[n+](CCCCCCC)cc2)cc1", "Potency": "inactive"}, {"smiles": "NC(N)=NCCCCCCCCCCN=C(N)N", "Potency": "inactive"}, {"smiles": "CC(C)=CCCN1CCC(NC(=O)C(O)(c2ccccc2)C2CCCC2)CC1", "note": "(stereo not given)", "Potency": "inactive"}, {"smiles": "Cn1c2c(c3ccccc31)CCNCC2", "Potency": "inactive"}, {"smiles": "CCN(CC)CCO[C@H]1CC[C@@]2(C)C(=CC[C@@H]3[C@H]2CC[C@]2(C)C(=O)CC[C@H]32)C1", "Potency": "25.1 µM (active)"}, {"smiles": "COc1ccc2[nH]cc(C3=CCNCC3)c2c1", "Potency": "6.31 µM (active)"}, {"smiles": "CN1CC[C@@H]2CN3CCc4cccc(c43)[C@@H]2C1", "Potency": "inactive"}, {"smiles": "CN1C2CCC1CC(OC(c1ccc(F)cc1)c1ccc(F)cc1)C2", "note": "(stereo not given)", "Potency": "22.4 µM (active)"}, {"smiles": "Cl.Cl.Cl.Cl.Cl.Cl.N.N.N.N.NNNNN.NNNNN.O.O.[Ru].[Ru].[Ru]", "Potency": "12.6 µM (active)"}, {"smiles": "CN1CC[C@@]2(c3cccc(O)c3)Cc3nc4ccccc4cc3C[C@H]2C1", "Potency": "inactive"}, {"smiles": "CN1[C@@H]2CC[C@H]1CC(OC(c1ccc(F)cc1)c1ccc(F)cc1)C2", "note": "(stereo not given in full)", "Potency": "44.7 µM (active)"}]}]}
